Screens from PubChem.
An excerpt weighted towards active compounds, which were near 31% of everything screened.
CYP2C19 act – activators of human cytochrome P450 2C19; P33261; recombinant CYP2C19, luciferin-H EGE luminescence; active compounds read high; 0 = fully inhibited enzyme, 1 = untreated enzyme; activation factor at 5 µM; 96,000 tested, under 10 active;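 active means activation factor of at least 2 at 5 µM in the primary screen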;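 further: 0 = wells with 2.5 mM tranylcypromine and 1 = vehicle-only wells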
CYP2C9 inh – blocks human cytochrome P450 2C9; P11712; CYP2C9 Supersomes, luciferin-H conversion, luminescence; inhibition, % at 5 µM; actives 20% (n = 96,000); AID 777;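 active means blocking of liver enzyme CYP2C9 beyond about 50% at 5 µM, limit read from the data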
CYP2C19 inhib – human CYP2C19 inhibition; P33261; CYP2C19 Supersomes, luciferin-H EGE luminescence, 30 min; inhibition, % at 5 µM; actives 21% (n = 96,000); AID 778;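 active means CYP2C19 inhibition above a set limit at 5 µM in the primary screen, cut at about 50% in these data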;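 further: plate controls were negative control wells for no effect and 2.5 mM tranylcypromine positive control for full effect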
PLAP activator – activates human placental alkaline phosphatase; P05187; purified PLAP enzyme, luminescent substrate read-out; active compounds read high; activation fold at 20 µM; actives 1.2% (n = 96,000); AID 696; in the data active means activation fold above about 2
Target sequence (P05187 whole entry, looked up): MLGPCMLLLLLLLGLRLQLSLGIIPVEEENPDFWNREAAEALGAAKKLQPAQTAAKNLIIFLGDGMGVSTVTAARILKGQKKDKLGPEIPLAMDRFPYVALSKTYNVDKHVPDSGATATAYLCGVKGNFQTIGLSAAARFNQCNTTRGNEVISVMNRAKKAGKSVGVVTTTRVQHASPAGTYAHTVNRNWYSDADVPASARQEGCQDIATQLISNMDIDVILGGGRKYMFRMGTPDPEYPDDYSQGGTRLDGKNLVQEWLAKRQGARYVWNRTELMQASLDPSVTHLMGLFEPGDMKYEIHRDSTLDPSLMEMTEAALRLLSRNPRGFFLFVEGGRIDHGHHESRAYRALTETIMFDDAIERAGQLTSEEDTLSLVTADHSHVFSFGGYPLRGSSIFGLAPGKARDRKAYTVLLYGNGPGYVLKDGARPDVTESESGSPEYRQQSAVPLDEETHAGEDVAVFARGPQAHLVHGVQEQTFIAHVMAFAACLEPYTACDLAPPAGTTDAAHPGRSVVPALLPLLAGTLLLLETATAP
CYP2C9 activ – activators of human CYP2C9; P11712; recombinant CYP2C9, luciferin-H conversion, luminescence; active compounds read high; factor 1 = untreated enzyme, 0 = blocked; activation factor at 5 µM; actives 1.4% (n = 96,000); AID 1024;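 active means activation factor of 2 or more for CYP2C9 at a 5 µM dose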;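 further: 0 = sulfaphenazole-blocked wells and 1 = vehicle-only wells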
* hit, by the source's call; . = not tested or not shown.

SMILES	CYP2C19 act	CYP2C9 inh	CYP2C19 inhib	PLAP activator	CYP2C9 activ
CC1(C)NC(=O)N(CCOCCOc2ccc3ccccc3c2Br)C1=O	0.1	-4	88*	1.7	1
CSc1nsc(SCC(=O)Nc2c(C)n(C)n(-c3ccccc3)c2=O)n1	1	4	0	0.9	1
COC(=O)Nc1ccc(OCc2ccccc2)cc1	0.5	20	46	1	0.8
CCn1c2ccccc2c2nnc(SCc3ccc(C(=O)OC)o3)nc21	0.5	22	48	1	0.8
Cc1ccc2c(c1)NCC(C(=O)NC1CCCCC1)O2 (configuration not stated)	0.4	11	59*	1.1	0.9
CCOc1cc(-c2c(C#N)c(=O)[nH]c3c2c(C)nn3-c2ccc(F)cc2)ccc1O	0.9	91*	12	1.4	0.1
COc1cc2c3c(c1OC)C1(C=CC(=O)C=C1)CC3N(C(=O)c1ccccc1)CC2 (configuration not stated)	0.9	86*	14	1.1	0.1
CC(=O)c1c(C)[nH]c(C(=O)NC2=NCCS2)c1C	0.6	64*	41	1.9	0.4
COc1ccc(-c2nsc3c(SCC(=O)Nc4cc(C)ccc4C)ncnc23)cc1	1.1	9	-10	0.9	0.9
CCOC(=O)CCn1nnc(N)n1	0.9	31	11	0.8	0.7
O=C(Nc1ccccc1)N1CCn2c1nc1ccccc12	0.8	66*	18	0.9	0.3
CCOc1ccc(Br)cc1C1C(C(=O)OC)=C(N)Oc2cc(N(C)C)ccc21 (configuration not stated)	0.1	85*	94*	1.4	0.1
CC(C)C(NC(=O)c1cccs1)c1nnc(SCC(=O)Nc2nccs2)n1C (configuration not stated)	0.9	41	6	0.9	0.6
Cc1ccc(SCCNC(=O)c2ccc(C)c([N+](=O)[O-])c2)cc1	0.5	47	51*	0.5	0.5
Cc1cc(C)cc(NS(=O)(=O)c2cnc(Cl)c(Cl)c2)c1	0	86*	100*	1.3	0.1
CCOC(=O)c1c(NC(=O)c2ccco2)sc(C(=O)N2CCCC2)c1C	0.6	56*	44	1	0.4
O=C(CSc1nnc(C2CC2)n1-c1ccccc1)NCCc1ccccc1	0.8	5	18	1	1
Cc1oc(-c2ccccc2F)nc1CS(=O)(=O)CC(=O)NCc1ccco1	0.9	32	11	1	0.7
COc1ccccc1OCCn1c(C(C)O)nc2ccccc21 (configuration not stated)	0.1	7	85*	1	0.9
CCOC(=O)C(/C=N/c1cc(C)nn1-c1ccccc1)=C(\C)O	0.4	70*	59*	0.8	0.3
Cn1c(C(=O)N2CCCC(C(=O)NCCCSC3CCCCC3)C2)cc2sccc21 (configuration not stated)	0.5	82*	47	1.5	0.2
CC1(C)CC(=O)C=C(NCCN2CCN(C(=O)Nc3ccc(Cl)cc3)CC2)C1	0.9	-9	7	1	1.1
CN1CC(=O)N(C)c2nc(Br)n(C)c2C1=O	1.1	-19	-14	1	1.2
CCCNC(=S)Nc1ccc(Nc2ccccc2)cc1	0.7	39	26	0.7	0.6
NC(=O)C1CCN(c2nc(C3CC3)nc3c2nnn3Cc2ccccc2Cl)CC1	1.1	1	-11	1.6	1
SMILES	CYP2C19 act	CYP2C9 inh	CYP2C19 inhib	PLAP activator	CYP2C9 activ
Cc1nc2c(-c3ccc(F)cc3)c(C)nn2c(N2CCOCC2)c1C	0.6	35	44	1	0.7
O=C(Cn1nnc(-c2ccccc2NC(=O)c2cccs2)n1)Nc1ccccc1	0.8	76*	23	1.2	0.2
CC(CCc1ccccc1)NC(=O)c1cc2sccc2n1C (configuration not stated)	0.9	28	14	0.9	0.7
O=S(=O)(c1ccc(OCC(O)CN2CCN(c3ccccc3O)CC2)cc1)N1CCOCC1 (configuration not stated)	0.8	54*	24	1.3	0.5
COc1cccc(OC)c1C(=O)N1CCN(c2ccccn2)CC1	0.8	7	25	1.3	0.9
Cc1ccc2[nH]c(=O)c(CN(CCCO)S(=O)(=O)c3c(C)ccc4nsnc34)cc2c1	1	65*	3	1.3	0.3
CCN(CC)S(=O)(=O)c1cccc(C(=O)OCc2cc(=O)n3nc(C)sc3n2)c1	0.8	55*	23	1.1	0.4
Cc1ccc2c(c1)C(N1CCCC1=O)CC(c1ccco1)N2 (configuration not stated)	0.2	29	78*	1.2	0.7
COc1ccc(C(=O)Nc2ccc(S(=O)(=O)Nc3cc(C)nc(C)n3)cc2)c(OC)c1	1	37	-4	1.4	0.6
Cc1ccc(-c2cc(-c3cccc(F)c3)n[nH]2)c(O)c1	0.7	70*	26	1.5	0.3
CCOC(=O)CSc1nc(C(C)(C)C)cc(C(F)(F)F)c1C#N	1.1	49	-12	0.9	0.5
COc1cc(CNCc2ccccn2)ccc1OCc1ccc(Cl)cc1Cl	0.3	17	73*	.	0.8
Cc1cccc(N2CCN(C(=O)CS(=O)(=O)Cc3nc(-c4ccccc4F)oc3C)CC2C)c1 (configuration not stated)	0.4	87*	56*	1.5	0.1
N#CC(C#N)=c1ccc2c(c1)N1C3=C(CCCC3)CC3CCCCC31N=2 (configuration not stated)	0.1	98*	90*	0.7	0
Cc1c(CN(C)C)c2c(n1Cc1ccccc1)C(=O)c1ccccc1-2	1	-5	-1	1.6	1
CCOc1cc(C2/C(=C(\O)c3cc(C)ccc3C)C(=O)C(=O)N2CCN(C)C)ccc1O (configuration not stated)	1.1	-5	-14	1.2	1
Cc1ccc2nc(-c3cccnc3SCC(=O)N3c4ccccc4CC3C)[nH]c2c1 (configuration not stated)	0.9	16	8	1.4	0.8
CCCCCC(=O)Nc1ccc(N2CCN(C(=O)c3ccccc3)CC2)cc1	0.6	54*	43	1.2	0.5
O=C1CC(=C(c2ccccc2)c2ccccc2)C(=O)N1CCCCN1CCN(c2cccc(Cl)c2)CC1	0.7	66*	29	1.4	0.3
O=C(Nc1ccc2c(c1)ncn2C1CCCCC1)c1ccco1	0.9	18	8	0.9	0.8
Cn1nc(CC(=O)NCCN2C(=O)CSC2=O)c2ccccc2c1=O	0.3	-15	70*	1.2	1.2
CN(CCNS(=O)(=O)c1ccc2c(c1)oc(=O)n2C)Cc1ccccc1	0.7	-22	26	1.2	1.2
CC(NC(=O)C1CCC1)c1ccc2c(c1)OCO2 (configuration not stated)	0.5	30	51*	1	0.7
COc1cccc(/C(O)=C2\C(=O)C(=O)N(c3ccccn3)C2c2cccc(OC)c2OC)c1 (configuration not stated)	1.1	1	-14	1.3	1
CCOC(=O)c1ccc(N=Cc2nc(-c3ccccc3)oc2OC(C)=O)cc1	0.7	50*	32	0.9	0.5
O=C(Nc1ccccc1)N(Cc1cccs1)C1CCCC1	0.5	85*	51*	0.8	0.1
